Active and inactive are the calls of the source. The calls were made as follows: active = hit-call score of the fitted dose curve at least 0.9, where 1 is the maximum; inactive = score below 0.9.
Assay: CCTE_Simmons_MITO_basal_resp_rate: CCTE's HepG2 Seahorse XF Respirometric Screening Assay at Basal Respiratory State, Simmons Lab (AID 2284001)
Conditions: actives raise or lower the signal
Description: CCTE_Simmons_MITO is cell-based, respirometric assay using HepG2 cells and a Seahorse XF Analyzer to measure oxygen consumption rates over four temporal phases spanning a total of 72 minutes: pre-injection (pre-treatment), basal (following test compound injection), maximal (following FCCP uncoupler injection), and inhibited (following rotenone/antimycin A injection)CCTE_Simmons_MITO_basal_resp_rate is one of 4 assay components calculated from the CCTE_Simmons_MITO assay. It is designed to make measurements of basal respiration using a form of respirometric reporter, as detected with […] signals by Seahorse XF96 technology. Data from the assay component CCTE_Simmons_MITO_basal_resp_rate was analyzed at the endpoint, CCTE_Simmons_MITO_basal_resp_rate_OCR, with bidirectional fitting relative to DMSO as the negative control and baseline of activity. Using a type of respirometric reporter, measures of basal respiration for gain or loss-of-signal activity can be used to understand cellular oxygen consumption as it relates to cellular respiration. To generalize the intended target to other relatable targets, this assay endpoint is annotated to the mitochondria intended target family, where the subfamily is respiration.
Test chemicals were administered as a titrated series of 7 concentrations from 125 nM up to 100 uM [final] prior to kinetic endpoint detection at 6 minute intervals [3 min mix followed by 3 minutes measure] for 72 minutes. Three biological replicates of technical singles were run for every chemical concentration tested. Dimethylsulfoxide [DMSO] was used as the vehicle control. The electron transport chain inhibitor fenpyroximate was used as the positive control for decreased basal respiration and was administered as a titrated series of 6 concentrations from 250 nM up to 2.75 uM [final] with technical triplicates for the top concentration only. The uncoupler 2,4-dintirophenol was used as the positive control for increased basal respiration and was administered as a titrated series of 6 concentrations from 938 nM up to 40 uM [final] with technical triplicates for the top concentration only. A Seahorse XF Analzyer is required to measure the response.

| SMILES | outcome | AC50 |
| --- | --- | --- |
| O=C(O)C(F)(F)C(F)(F)C(F)(F)C(F)(F)C(F)(F)C(F)(F)C(F)(F)C(F)(F)C(F)(F)F | inactive | – |
| CO/C=C(/C(=O)OC)c1ccccc1COc1cccc(C(F)(F)F)n1 | – | 2.02 µM (active) |
| C[C@]12CCC(=O)C=C1CC[C@@H]1[C@@H]2CC[C@@]2(C)[C@H]1CC[C@]2(C)O | inactive | – |
| COc1ccc(O)c(C(C)(C)C)c1 | – | 44 µM (active) |
| Oc1c(Cl)c(Cl)c(Cl)c(Cl)c1Cl | – | 0.451 µM (active) |
| CCNc1nc(NC(C)C)nc(SC)n1 | inactive | – |
| C[C@]12CCC(=O)C=C1CC[C@@H]1[C@@H]2CC[C@]2(C)C(=O)CC[C@@H]12 | – | 38 µM (active) |
| CC(C)(O)C(=O)Nc1ccc([N+](=O)[O-])c(C(F)(F)F)c1 | – | 40.9 µM (active) |
| CC(c1ccc(O)cc1)(c1ccc(O)cc1)c1ccc(O)cc1 | – | 14.5 µM (active) |
| CC(C)(c1ccccc1)c1ccc(O)cc1 | – | 19.9 µM (active) |
| CCC(C)(c1ccc(O)cc1)c1ccc(O)cc1 | – | 16.9 µM (active) |
| NS(=O)(=O)C(F)(F)C(F)(F)C(F)(F)C(F)(F)C(F)(F)C(F)(F)C(F)(F)C(F)(F)F | – | 34.9 µM (active) |
| O=C(O)C(F)(F)C(F)(F)C(F)(F)C(F)(F)C(F)(F)C(F)(F)C(F)(F)C(F)(F)F | inactive | – |
| CCSC(=O)N(CC)C1CCCCC1 | – | 50 µM (active) |
| CCCCCCCCCC[N+](C)(C)CCCCCCCCCC | – | 8.58 µM (active) |
| CCC(C)c1cc([N+](=O)[O-])cc([N+](=O)[O-])c1O (stereo not drawn) | – | 0.329 µM (active) |
| N#Cc1ccc(N(CC(N)=O)CC(F)(F)F)cc1C(F)(F)F | inactive | – |
| Oc1ccc(C(c2ccc(O)cc2)(C(F)(F)F)C(F)(F)F)cc1 | – | 10.8 µM (active) |

From PubChem BioAssay (EPA / NIEHS)
